For the first experiment, the target named is CIAPIN1. Kind of experiment: pooled miR-30 sensor sort-seq; sequence = guide strand. The note with it: shRNA.
TTGTTATCTACAGCTGTCTCTA returned a sensor-assay potency score (higher = more potent) of -0.353.

The sequence TCTCAGAGTGAACAAATCCAGA gave a sensor-assay potency score (higher = more potent) of -1.26.

Sequence TTCTTCAGGACACACTCCCTTC yielded a sensor-assay potency score (higher = more potent) of -0.89.

The sequence TGGAGTAAACTAACAACTCTGA had a sensor-assay potency score (higher = more potent) of -0.493.

Turning to TGTGATCTGAACAAACAGCAGG, the sensor-assay potency score (higher = more potent) was -0.776.

For the sequence TAAGCTGCCTAGAAGAACCCAC, the sensor-assay potency score (higher = more potent) was 0.616.

In turn, TTAACATAAATGACAACAGGAC had a sensor-assay potency score (higher = more potent) of -0.72.

TTGACTTCTCTTTTTCCAGTTC showed a sensor-assay potency score (higher = more potent) of -0.361.

In the case of TGGTCTTTTGATACACAGCAGC, the sensor-assay potency score (higher = more potent) was -1.52.

TAACGCTTGAAGCTTATCCACC: the sensor-assay potency score (higher = more potent) is -1.25.

TTAGATGCTGTCTTCACTTTGC registered a sensor-assay potency score (higher = more potent) of -0.0905.

On to TTGTGAGCCACTTGACTCGTGT, for which the sensor-assay potency score (higher = more potent) is -0.0962.

The next experiment has as its target CIR1. Described as above. The note with it: shRNA.
The sequence TTTATTGTTACTCTCACTCTCA returned a sensor-assay potency score (higher = more potent) of 0.426.

For the sequence TTGTTCTTTAAGATATTGCTGC, the sensor-assay potency score (higher = more potent) is -0.164.

TTCTTTAAGATATTGCTGCATC registered a sensor-assay potency score (higher = more potent) of -0.396.

The sequence TTCTCTTCTTAGACTTGTCCTT showed a sensor-assay potency score (higher = more potent) of -0.317.

For TATCATATGATATTTTCTGTTC, the sensor-assay potency score (higher = more potent) was -0.717.

As for TTCTTCATGAAGCTTTCTCTTC, the sensor-assay potency score (higher = more potent) was -0.59.

For the sequence TAGACTTGTCCTTCTCTTCAGA, the sensor-assay potency score (higher = more potent) was -0.159.

In turn, TTTCGTTTCAGTGCAAACCCAC displayed a sensor-assay potency score (higher = more potent) of -0.179.

In turn, TACTGCTTTCTGAAGTCTCAGT had a sensor-assay potency score (higher = more potent) of -0.586.

In turn, TTTTCTTCTCCAGTCGATCTAA had a sensor-assay potency score (higher = more potent) of -0.412.

Take TCTCTTCTTAGACTTGTCCTTC: the sensor-assay potency score (higher = more potent) was -0.0367.

For TTTGTGTTTACTTCTGCTCTTC, the sensor-assay potency score (higher = more potent) was determined as 0.203.

These data come from the OligoGym collection.
Note: reference of the scale not given here.
